Assay outcomes (PubChem BioAssay)
The list is not random: actives were taken first. Their share in the collection is about 6.6%.
HepG2 tox-1: qHTS for Inhibitors of TGF-b: Cytotox Counterscreen; Potency, µM (top dose mostly 46.1 µM), usual class: cytotoxic; HepG2 CAGA-GFP viability, ATP luminescence, 18 h; 0.76% of 410,000 active; AID 588856, 2011
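CellTiter-Glo luminescence gave cytotoxicity after 18 hours at 37 degrees C. The cells were HepG2 CAGA-GFP in 1% FBS DMEM, stimulated with 500 pg/mL TGF-beta after compound addition. %Activity was normalised to no-cell wells (complete cell-killing) and DMSO (no toxicity), and curves were fitted and classified.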
KB-3-1 tox: qHTS assay for MDR1-selective chemotherapeutics: Primary screen using the parental adenocarcinoma cell KB-3-1. KB-3-1 viability, CellTiter-Glo ATP luminescence, 72 h. Potency, µM (highest dose often 46.1 µM), hits mostly cytotoxic. 1.4% of 400,000 active. AID 1347075, 2019; further: nearly all actives have a fitted effect of over 60% in size
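Parental KB-3-1 adenocarcinoma cells in phenol-red-free DMEM with 10% FBS were pin-treated with compounds at several concentrations, incubated 72 h at 37 °C, and viability read by CellTiter-Glo luminescence; concentration-effect curves were fitted after normalization.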
KB-V1 MDR tox: qHTS assay for MDR1-selective chemotherapeutics: Primary screen using the drug-selected MDR subline cells KB-V1; 3.4% of 400,000 active; Potency, µM (top dose mostly 46.1 µM), hits mostly cytotoxic; KB-V1 MDR cells viability, CellTiter-Glo, 72 h; AID 1347076, 2019; further: nearly all actives have a fitted effect of over 60% in size
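Luminescent ATP read-out (CellTiter-Glo, 10 min) measures survival of drug-selected KB-V1 MDR cells after 72 h, 37 degrees C compound exposure. Medium: phenol-red-free DMEM, 10% FBS. Values from fitted concentration-response curves.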
TGFb SMAD3 inh: qHTS for Inhibitors of TGF-b; 1.2% of 410,000 active; HepG2 CAGA-GFP TGF-b/SMAD3 reporter, GFP fluorescence, 18 h; TGF-beta stimulated, 500 pg/mL final; Potency, µM (titrated, usually from 46.1 µM), actives largely listed as inhibitors; further: nearly all actives have a fitted effect of over 65% in size
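First, reporter cells (HEPG2 CAGA-GFP) rested 2 h at 37 degrees C. Next, compounds were pinned in and TGF-beta added to 500 pg/mL final. After 18 h, GFP was imaged per cell and summed per well.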
HT1080NT lethal: qHTS for induction of synthetic lethality in tumor cells producing 2HG: qHTS for the HT-1080-NT fibrosarcoma cell line | HT-1080-NT fibrosarcoma viability, CellTiter-Glo ATP luminescence, 48 h | 1.6% of 360,000 active | Potency, µM (highest dose often 46.1 µM), actives largely listed as cytotoxic;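 further: NT is the 2HG producing partner of a matched IDH1 knockdown line; nearly all actives have a fitted effect of over 55% in size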
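Read-out is CellTiter-Glo luminescence after 10 minutes at room temperature, following 48 hours' compound treatment of HT-1080-NT cells (750 cells/well, RPMI, 5% FBS, 37 degrees C).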
HT1080 IDH1KD tx: qHTS for induction of synthetic lethality in tumor cells producing 2HG: qHTS for the HT-1080-IDH1KD cell line; Potency, µM (top dose mostly 46.1 µM), usual class: cytotoxic; HT-1080 IDH1 knockdown viability, ATP luminescence, 48 h; 2% of 360,000 active; AID 686971, 2013
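Assay cells: HT-1080 with IDH1 knockdown, 750 per well, RPMI/5% FBS. Exposure: 48 h at 37 °C following 2 h pre-incubation. Read: CellTiter-Glo luminescence; fitted concentration-response, curve class assigned.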
TGFb confirm: qHTS for Inhibitors of TGF-b: Confirmation of Cherry Picks; 63% of 1,600 active; shares compounds with TGFb SMAD3 inh; HepG2 CAGA-GFP TGF-b reporter, GFP fluorescence, 18 h; cells stimulated with TGF-beta, 500 pg/mL; Potency, µM (doses to about 46.1 µM), most hits filed as inhibitors; further: nearly all actives have a fitted effect of over 65% in size
HepG2 tox-2: qHTS for Inhibitors of TGF-b: Cytotox Counterscreen for Cherry Picks; shares compounds with TGFb SMAD3 inh; HepG2 CAGA-GFP viability, ATP luminescence, 18 h; cells stimulated with TGF-beta, 500 pg/mL; Potency, µM (titrated, usually from 46.1 µM), hits mostly inhibitors; 27% of 1,600 active; AID 720535, 2013; further: nearly all actives have a fitted effect of over 70% in size
TGFb CCL64 inh: qHTS for Inhibitors of TGF-b: CCL64 Cells Orthogonal Assay for Cherry Picks. shares compounds with TGFb SMAD3 inh. CCL64 CAGA-GFP reporter, TGF-b stimulated, GFP fluorescence, 18 h. Potency, µM (series often up to 46.1 µM), usual class: inhibitors. 41% of 1,600 active. AID 720536, 2013; further: nearly all actives have a fitted effect of over 65% in size
TGFb COP inh: qHTS for Inhibitors of TGF-b: Hit Validation in HepG2 Cells using COP promoter; shares compounds with TGFb SMAD3 inh; HepG2 COP-GFP TGF-b reporter, GFP fluorescence, 18 h; cells stimulated by added recombinant TGF-beta; Potency, µM (top dose mostly 46.1 µM), actives largely listed as inhibitors; 3% of 1,600 active; AID 720537, 2013; further: nearly all actives have a fitted effect of over 70% in size
Large screens that a line does not name were inactive (follow-up assays come after a bar, where shown). The call rests on the fitted dose curve; in most records, active means well fitted curve in the direction sought with a large enough effect; inconclusive means small, poorly fitted or top-dose-only effect, or another doubt; inactive means no such curve, though single readings can be large; an effect the other way counts as inactive or inconclusive.

COc1cc(CNCCO)cc(Cl)c1OCc1ccccc1Cl	TGFb SMAD3 inh 11.2µM, HT1080NT lethal inconclusive, HT1080 IDH1KD tx inconclusive | TGFb confirm inactive | HepG2 tox-2 16.4µM | TGFb CCL64 inh 29.1µM | TGFb COP inh inactive
CCOc1ccc(NC(=O)C(NS(=O)(=O)c2ccc3c(c2)CCN3C(C)=O)C(C)C)cc1 (centres undefined)	none (no result: HT1080NT lethal, HT1080 IDH1KD tx)
O=C(OCc1ccccc1)c1ccc(NCc2cc(O)ccc2O)cc1	KB-3-1 tox 3.66µM, KB-V1 MDR tox 2.59µM, TGFb SMAD3 inh 10µM, HT1080NT lethal 9.2µM, HT1080 IDH1KD tx 5.8µM | TGFb confirm 5.17µM | HepG2 tox-2 16.4µM | TGFb CCL64 inh 2.06µM | TGFb COP inh inactive
CC[C@]12c3[nH]c4ccc(Cl)cc4c3CCN1C(=O)[C@@H](CC(=O)NCc1cccc(C(F)(F)F)c1)C[C@@H]2C(=O)N1CCN(C(=O)C2CC2)CC1	TGFb SMAD3 inh 14µM, HT1080NT lethal inconclusive, HT1080 IDH1KD tx inconclusive | TGFb confirm inactive | HepG2 tox-2 inconclusive | TGFb CCL64 inh inconclusive | TGFb COP inh inactive
O=C(NCc1ccc(Cl)cc1)c1ccc(CSCc2cccc(Cl)c2)o1	TGFb SMAD3 inh inconclusive (no result: HT1080NT lethal, HT1080 IDH1KD tx)
CCOc1ccccc1-c1noc(CSc2nnc(-c3ccccc3)n2-c2ccc(F)cc2)n1	KB-V1 MDR tox inconclusive (no result: HT1080NT lethal, HT1080 IDH1KD tx)
CCC(c1nnnn1Cc1ccco1)N(CCc1ccccc1)Cc1cc2cc(C)ccc2[nH]c1=O (centres undefined)	KB-3-1 tox inconclusive, KB-V1 MDR tox inconclusive, TGFb SMAD3 inh inconclusive, HT1080 IDH1KD tx inconclusive
COc1ccc(S(=O)(=O)/N=C2\C=C(Nc3ccc(O)cc3)C(=O)c3ccccc32)cc1	HepG2 tox-1 0.891µM, KB-3-1 tox 5.17µM, KB-V1 MDR tox 16.4µM, TGFb SMAD3 inh 0.794µM, HT1080NT lethal 1.84µM, HT1080 IDH1KD tx 2.06µM | TGFb confirm 0.581µM | HepG2 tox-2 4.11µM | TGFb CCL64 inh 1.3µM | TGFb COP inh inconclusive
COc1ccc(CNC(=O)c2ccc3c(c2)N(Cc2cc(C)ccc2C)C(=O)CS3)cc1	none (no result: HT1080NT lethal, HT1080 IDH1KD tx)
